Source: PubChem BioAssay
Sampled rows, rich in hits. Any-hit rate of the full collection: about 12%.
PLK1 PBD block: inhibitors of human PLK1 polo-box domain binding. Potency, µM, for the others: max response, negative = inhibition, hits mostly inhibitors. Plk1 PBD binding of FITC phosphopeptide, fluorescence polarization. 360,000 tested, 2.8% active. P53350; also: potency is read from the fitted curve at half-maximal effect; series mostly up to about 57 µM; % is scaled to controls: 0 for no effect and ±100 for the full control effect; nearly all actives have a fitted effect of over 65% in size
BAZ2B block: blocks human BAZ2B; 360,000 tested, 4.4% active; Potency, µM (doses to about 114 µM), inactives show at the top dose activity change, negative = inhibition, most hits filed as inhibitors; AlphaScreen BAZ2B-H3K14Ac peptide displacement; also: potency is read from the fitted curve at half-maximal effect; % is scaled to controls: 0 for no effect and ±100 for the full control effect; nearly all actives have a fitted effect of over 60% in size
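Inhibition is scored as reduced AlphaScreen emission. The BAZ2B/b-H3(5-23)K14Ac complex (50 nM each) in PBS pH 7.4, 0.01% Tween-20 meets compound (up to 110 uM) for 30 min at RT before bead addition.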
G9a block: blocks human histone lysine methyltransferase G9a; Q96KQ7; Potency, µM (series often up to 102 µM), for inactives: top-dose activity, negative = inhibition, hits mostly inhibitors; AID 504332; G9a H3K9 monomethylation, AlphaScreen, 2 h; 350,000 tested, 8.8% active; also: potency is read from the fitted curve at half-maximal effect; % is scaled to controls: 0 for no effect and ±100 for the full control effect; nearly all actives have a fitted effect of over 75% in size
Target sequence (Q96KQ7 913-1193 limits assumed): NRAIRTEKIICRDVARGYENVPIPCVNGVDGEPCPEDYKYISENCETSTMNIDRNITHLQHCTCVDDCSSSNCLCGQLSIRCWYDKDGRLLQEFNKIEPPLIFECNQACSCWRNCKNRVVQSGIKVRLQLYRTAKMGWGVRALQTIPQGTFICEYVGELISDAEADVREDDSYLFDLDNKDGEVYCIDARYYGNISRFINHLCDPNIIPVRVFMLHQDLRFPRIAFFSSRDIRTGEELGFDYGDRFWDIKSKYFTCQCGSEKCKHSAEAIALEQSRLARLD
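AlphaScreen read-out: biotin-H3K9 peptide (500 nM) methylation by 20 nM enzyme with 20 uM SAM, 2 h at room temperature after 15 min compound preincubation; anti-monomethyl H3K9 antibody plus donor/acceptor beads, 10 min dark.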
HP1b chromo inh: inhibitors of HP1-beta chromodomain binding to methylated histone tails; P83916; AlphaScreen HP1-beta / biotin-H3K9me3 peptide binding; Potency, µM (doses to about 114 µM), for the others: top-dose activity change, negative = inhibition, hits mostly inhibitors; 390,000 tested, 0.56% active; AID 540317; also: potency is read from the fitted curve at half-maximal effect; nearly all actives have a fitted effect of over 70% in size
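AlphaScreen: HP1-beta (50 nM) preformed 30 min with biotin-H3(1-18)K9me3 peptide (50 nM) in PBS pH 7.4, 0.01% Tween-20. Compound added for 30 min at RT, then streptavidin donor/nickel chelate acceptor beads (10 ug/mL) for 30 min.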
PI5P4K alpha inh: PI5P4K alpha (human) kinase inhibition; max response, %; PI5P4Kalpha enzyme, ADP-Glo luminescence, 60 min; active compounds read low; 330,000 tested, 1.2% active; P48426; active = max response of -50% or lower; inconclusive = between -30% and -50%; inactive = -30% or higher; also: value at the top dose of about 77 µM; % is scaled to controls: 0 for no effect and ±100 for the full control effect
Target sequence (P48426 whole entry, looked up): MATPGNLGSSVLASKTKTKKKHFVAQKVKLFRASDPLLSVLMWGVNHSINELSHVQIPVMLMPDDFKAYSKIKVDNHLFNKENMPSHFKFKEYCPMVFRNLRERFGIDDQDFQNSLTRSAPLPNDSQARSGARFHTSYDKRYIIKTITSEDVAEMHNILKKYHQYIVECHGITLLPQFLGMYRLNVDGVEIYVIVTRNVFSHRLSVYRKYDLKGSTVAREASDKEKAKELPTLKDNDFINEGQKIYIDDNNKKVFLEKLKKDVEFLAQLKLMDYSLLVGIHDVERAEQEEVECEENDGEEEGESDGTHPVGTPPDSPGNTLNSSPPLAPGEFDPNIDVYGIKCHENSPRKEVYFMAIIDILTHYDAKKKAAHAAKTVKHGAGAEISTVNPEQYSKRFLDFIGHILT
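Compounds were pin-transferred onto PI5P4Kalpha and substrate in HEPES pH 7.4 buffer with EGTA, CHAPS and 5% DMSO. ATP (5 microM final) started the reaction, which ran 60 minutes at room temperature before ADP-Glo detection.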
JMJD2A Tudor inh: blocks the human JMJD2A Tudor domain; O75164; AlphaScreen JMJD2A-Tudor / H3K4me3 peptide binding; Potency, µM (highest dose often 114 µM), for inactives: top-dose activity change, negative = inhibition, usual class: inhibitors; 390,000 tested, 4.4% active; also: potency is read from the fitted curve at half-maximal effect; % is scaled to controls: 0 for no effect and ±100 for the full control effect; nearly all actives have a fitted effect of over 50% in size
Starred values were filed as active, the others as inactive; ? = inconclusive; / = no result shown; ! = a repeat was not active; [ ] = dose if it differs, or a comment. Unless noted, calls follow the shape of the dose curve; as a rule, active = well fitted curve in the direction sought with a large enough effect; inconclusive = small, poorly fitted or top-dose-only effect, or another doubt; inactive = no such curve, though single readings can be large; an effect the other way counts as inactive or inconclusive.

SMILES	PLK1 PBD block	BAZ2B block	G9a block	HP1b chromo inh	PI5P4K alpha inh	JMJD2A Tudor inh
Cc1ccccc1-n1ncc2c1CC(C)(C)CC2NC(=O)c1ccncc1 (centres undefined)	1%	2%	27%	22%	0	-8%
CC(C)OC(=O)C(C(=O)C(F)(F)F)c1cc(NS(=O)(=O)c2ccc3ccccc3c2)c2ccccc2c1O (centres undefined)	?	-36%	32µM*	?	-22	35µM*
CCN(C(=O)COC(=O)C1COc2ccccc2O1)c1c(N)n(Cc2ccccc2)c(=O)[nH]c1=O (centres undefined)	2%	/	/	38%	-8	-8%
CCN1CCN(Cc2ccc(NC(=O)c3cc(NC(=O)N4CCNC4=O)cc(OC)c3)cc2C(F)(F)F)CC1	-7%	?	16%[12.7 µM]	40%	0	-28%
NC/C=C\C(=O)O	/	/	13µM*!	/	/	/
Brc1ccccc1OCCCCN1CCCCC1	2%	4%	25%	21%	2	-10%
CCOc1ccccc1/C=N/Nc1ccnc(=O)[nH]1	-3%	7%	42%[2.33 µM]	60%	8	-8%
CCN1CCN(CCCNC(=O)Cn2c(-c3cccs3)cc3cc(F)ccc32)CC1	/	-11%	-41%[59 µM]	36%	/	-24%
O=C1NC(=O)C(=Cc2ccc(Cl)cc2Cl)S1	?	/	/	9%	-14	-33%
Cc1nn(CCC(=O)NCCc2ccccc2Cl)c(=O)c2nn(-c3ccccc3)c(C)c12	30µM*	-6%	-1%	-5%	-4	-17%
CCN(CC)S(=O)(=O)c1ccc(OC)c(NC(=O)/C=C/c2ccco2)c1	?	71µM*	/	?	-26	-5%[11.4 µM]
Cc1cc(C(=O)NNC(=O)Cc2ccc(Cl)cc2)c(C)o1	-6%	-5%	8%[0.501 µM]	-5%	-8	-30%
O=C1CN(S(=O)(=O)c2ccc(Br)cc2)c2ccccc2N1	-7%	3%	-4%	26%	4	-10%
CC(=NNC(=O)COc1cccc(C)c1)c1cccnc1	3%	/	/	29%	-4	-4%
CN1C(=O)/C(=C\c2ccccc2OCc2ccccc2)SC1=S	2%	-6%	-11%	1%	8	-22%
CC(=O)Nc1ccc(-c2nnc3n(CC(C)C)c(=O)c4ccccc4n23)cc1	/	-38%	?	6%	/	?
COc1cccc(C2=Nn3c(nnc3-c3cc(OC)cc(OC)c3)SC2)c1	/	/	/	/	/	-19%
C/C(=N/NS(=O)(=O)c1cc(C)ccc1C)c1c[nH]c2ccccc12	-3%	-21%	?	16%	3	-14%
CC1Sc2ccc(S(=O)(=O)CCC(=O)N3CCc4ccccc43)cc2NC1=O (centres undefined)	30µM*	-22%	-1%	-4%	0	25µM*
O=[N+]([O-])c1ccc(N2CCN(CC3CCCCC3)CC2)cc1	-3%	56µM*	-10%[0.501 µM]	?	2	18µM*
Cc1ccccc1C(=O)NC(=S)Nc1cccc(NC(=O)C(C)C)c1	-19%	-11%	8.9µM*	20%	-4	?
O=C1C(NS(=O)(=O)c2cccs2)=C(N2CCN(Cc3ccccc3)CC2)C(=O)c2ccccc21	-10%	13µM*	13µM*	16µM*	-1	14µM*
Cc1ccccc1C(=O)NCCCNC(=O)c1ccccn1	-5%	-28%	50µM*	24%	1	-6%
COC(=O)C1=C(C)N=C2SCCC(=O)N2C1c1cc(Br)ccc1OC (centres undefined)	-4%	4%	-8%	17%	-5	-16%
CCOc1ccc(S(=O)(=O)N/N=C2/CC(c3ccccc3)Oc3ccccc32)cc1 (centres undefined)	-12%	-29%	7.9µM*	26%	1	-32%
SMILES	PLK1 PBD block	BAZ2B block	G9a block	HP1b chromo inh	PI5P4K alpha inh	JMJD2A Tudor inh
CCCOC(=O)Nc1ccc(N2CCCCC2)cc1	4%	71µM*	8.9µM*	-30%	/	?
Cc1ccc2nsnc2c1NC(=O)c1cncc(Br)c1	0%	4%	56µM*	22%	0	-13%
O=C(Cn1cnc2c(oc3ccccc32)c1=O)Nc1ccccc1C(F)(F)F	/	-2%	-32%[59 µM]	18%	/	-31%
COc1ccccc1NC(=O)CCC(=O)Nc1cc(OC)c(NC(=O)c2cccs2)cc1OC	27µM*	1%	-8%	-5%	7	79µM*
CCOC(=O)c1c(CC(C)C)csc1NC(=O)C(C)C	-10%	48%	175%	163%	21	76%
COc1ccc(CNC(=O)c2ccc3c(c2)CCN3S(=O)(=O)c2ccc(Cl)cc2)cc1	/	-2%	4%[59 µM]	53%	/	-12%
O=C(COC(=O)Cc1ccc(F)cc1)Nc1ccc2[nH]c(=O)[nH]c2c1	-11%	-2%	50µM*	11%	-12	-25%
Cc1ccc(C(=O)C2=C(O)C(=O)N(Cc3cccnc3)C2c2cccc(Oc3ccccc3)c2)o1 (centres undefined)	-12%	/	/	13%	-23	-30%
O=C(CCCCl)N1CCc2[nH]c3ccccc3c2C1	-5%	-3%	6%[0.501 µM]	4%	0	-19%
Cc1cc(C(=O)O)c(=O)[nH]c1C	-8%	?	71µM*	-5%	/	22µM*
O=C(CSc1nccn1-c1ccccc1)NO	-22%	?	4%	-4%	1	-5%[11.4 µM]
Cc1nc2nc(SCC(=O)NCCCN3CCCC3)nn2c(C)c1Cc1ccccc1Cl	8%	-13%	79µM*	-11%	-5	-35%
COC(=O)c1c(-c2cccs2)csc1NC(=O)c1ccc(C(C)C)cc1	/	-1%	2.8µM*	-12%	/	0%
Cc1c(C(=O)NCc2ccccc2CN2CCCC2)oc2ccc(F)cc12	1%	7%	0%[59 µM]	32%	-3	-6%
COc1ccc(C2NC3=C(CCCC3)C(C#N)(C#N)C2(C#N)C#N)cc1 (centres undefined)	/	-35%	8.9µM*	/	/	/
O=C(C1CC(=O)N(c2ccc(Cl)cc2)C1)N1CCC(c2nc3ccccc3[nH]2)CC1 (centres undefined)	-8%	6%	-25%	7%	-15	-7%
Cc1ccc(-c2c(C#N)c(N)nc3c2CCCCC3)o1	-7%	3%	79µM*	35%	/	-14%
NC(=O)C1(N2CCCCC2)CCN(C(=S)Nc2ccc(S(N)(=O)=O)cc2)CC1	11µM*	-12%	/	4%	-5	-14%
